From the supplement of paper PMC6331611
Values joined by “and” are separate entries in the source; they are usually repeats but may differ in a detail not shown here. Identical values can stand only once. ± gives the standard deviation of the averaged measurements. The full ranking holds about 1,600 compounds; the median of “normalized intracellular growth (luminescence, IQM-normalized) in RAW264.7 macrophages” is about 1, and the lowest 2% start at about 0.43. For the sample, the lowest values were picked, then their nearest neighbours and some compounds at random.

Test system: Salmonella enterica serovar Typhimurium SL1344
Assay: normalized intracellular growth (luminescence, IQM-normalized) in RAW264.7 macrophages (fraction of plate interquartile mean); higher = more bacterial growth (less inhibition)
Settings: 10 µM

| Compound | normalized intracellular growth (time point: T3 (3 h)) | normalized intracellular growth (time point: Tfinal (~6 h)) |
| --- | --- | --- |
| CC(=O)N(c1onc(C)c1C)S(=O)(=O)c1ccc(N)cc1 | 0.951 ± 0.011 | 1.02 ± 0.17 |
| NC(=O)CCCCC1CCSS1 (stereo unspecified) | 0.996 ± 0.093 | 0.817 ± 0.12 |
| CC1=C(C(=O)O)N2C(=O)[C@@H](NC(=O)[C@H](N)c3ccc(O)cc3)[C@H]2SC1 | 0.982 ± 0.0066 | 0.831 ± 0.018 |
| NCC(=O)CCC(=O)O | 1.09 ± 0.029 | 1.02 ± 0.042 |
| O=c1[nH]cc(F)c(=O)[nH]1 | 0.731 ± 0.089 | 0.153 ± 0.006 |
| O=C([O-])[C@H]1/C(=C/CO)O[C@@H]2CC(=O)N21.[Li+] | 1.02 ± 0.099 | 0.812 ± 0.11 |
| CC(=O)OC1CC2CCC1(C)C2(C)C (stereo unspecified) | 1.011 ± 0.01 | 1.14 ± 0.018 |
| CN(C)[C@@H]1C(O)=C(C(N)=O)C(=O)[C@@]2(O)C(O)=C3C(=O)c4c(O)cccc4[C@@](C)(O)[C@H]3[C@H](O)[C@@H]12 | 1.01 ± 0.074 | 0.0331 ± 0.014 |
| O=C(c1cccnc1)N1CCOCC1 | 1.01 ± 0.09 | 0.728 ± 0.18 |
| NS(=O)(=O)c1ccc(C(=O)O)cc1 | 1.006 ± 0.0098 | 0.964 ± 0.076 |
| NC(=O)NC(=O)Cc1ccccc1 | 0.993 ± 0.021 | 0.979 ± 0.038 |
| C[C@@H]1C[C@H]2[C@@H]3CCC4=CC(=O)C=C[C@]4(C)[C@@]3(F)[C@@H](O)C[C@]2(C)[C@@]1(O)C(=O)CO | 1 ± 0.062 | 0.99 ± 0.075 |
| CCCCCNC(=N)N/N=C/c1c[nH]c2ccc(OC)cc12 | 1.05 ± 0.1 | 1.08 ± 0.037 |
| CC1=CC(=O)NS(=O)(=O)O1 | 1.06 ± 0.077 | 1.04 ± 0.089 |
| COCC1=C(C(=O)OC(C)OC(=O)OC(C)C)N2C(=O)[C@@H](NC(=O)/C(=N\OC)c3csc(N)n3)[C@H]2SC1 (stereo partly specified) | 0.953 ± 0.066 | 1.06 ± 0.2 |
| CO/N=C(\C(=O)N[C@@H]1C(=O)N2C(C(=O)OCOC(=O)C(C)(C)C)=C(/C=C\c3scnc3C)CS[C@H]12)c1csc(N)n1 | 0.923 ± 0.047 | 0.0689 ± 0.074 |
| O=S(=O)(O)CCSSCCS(=O)(=O)O | 1.02 ± 0.061 | 0.986 ± 0.18 |
| CC(=O)OCC(=O)[C@@]1(O)CC[C@H]2[C@@H]3CCC4=CC(=O)C=C[C@]4(C)[C@H]3[C@@H](O)C[C@@]21C | 0.822 ± 0.19 | 0.823 ± 0.06 |
| CCCCC(CC)CN=C(N)N=C(N)NCCCCCCNC(N)=NC(N)=NCC(CC)CCCC (stereo unspecified) | 0.994 ± 0.063 | 1.1 ± 0.035 |
| Cc1nc(C)c(Cl)c(O)c1Cl | 0.942 ± 0.035 | 1.16 ± 0.1 |
| Cc1c(C)c2c(c(C)c1O)CCC(C)(CCCC(C)CCCC(C)CCCC(C)C)O2 (stereo not drawn) [alpha-TOCHOPHEROL] | 0.999 ± 0.14 | 1.1 ± 0.13 |
| CCCCCN(C)CCC(O)(P(=O)(O)O)P(=O)(O)O | 0.886 ± 0.014 | 0.0897 ± 0.012 |
| CC[C@H]1OC(=O)[C@H](C)[C@@H](O[C@H]2C[C@@](C)(OC)[C@@H](O)[C@H](C)O2)[C@H](C)[C@@H](O[C@@H]2O[C@H](C)C[C@H](N(C)C)[C@H]2O)[C@](C)(OC)C[C@@H](C)C(=O)[C@H](C)[C@@H](O)[C@]1(C)O | 1.09 ± 0.015 | 0.976 ± 0.071 |
| N[C@@H](C(=O)N[C@@H]1C(=O)N2C(C(=O)O)=C(Cl)CS[C@H]12)c1ccccc1 | 1.03 ± 0.054 | 1.08 ± 0.021 |
| CC=CC1=C(C(=O)O)N2C(=O)[C@@H](NC(=O)[C@H](N)c3ccc(O)cc3)[C@H]2SC1 | 1.06 ± 0.039 | 0.738 ± 0.11 |
| CN(C)CC[C@@H](c1ccc(Cl)cc1)c1ccccn1 | 1 and 1.05 | 1.01 and 0.736 |
| C[C@H]1[C@H](NC(=O)/C(=N\OC(C)(C)C(=O)O)c2csc(N)n2)C(=O)N1S(=O)(=O)O | 0.992 ± 0.04 | 0.2 ± 0.016 |
| OC[C@H]1O[C@H](O[C@H]2[C@H](O)[C@@H](O)C(O)O[C@@H]2CO)[C@H](O)[C@@H](O)[C@@H]1O (stereo partly specified) | 0.919 ± 0.086 | 0.986 ± 0.012 |
